Compounds without any hit were thinned out: in the full panel of roughly 79,000, 15% have a hit. Values without a mark were called inactive. Active and inactive are the calls of the source. Rule as the data show it: active = growth inhibition above about 70%; inactive = the rest. Where a SMILES comes first, the peptide text is derived from it. [ ]: non-standard residue; d: D form. The star is where a group is joined. ξ: configuration not given here. Tos = Cc1ccc(S(=O)(=O)*)cc1; ξY = NC(Cc1ccc(O)cc1)C(=O)O

Assay [1] is described as follows: NCI Yeast Anticancer Drug Screen. Data for the rad50 strain (AID 155).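 Also: 0% = growth of vehicle-only cultures of the same strain.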 To be noted: S. cerevisiae rad50 strain growth inhibition; at 50.0 µM; active compounds read high. The method, boiled down: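 Growth of the mutant yeast was measured after compound exposure and referenced to vehicle-treated cultures.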
Assay [2] can be described thus: NCI Yeast Anticancer Drug Screen. Data for the mec2-1 strain (AID 157). To be noted: S. cerevisiae mec2-1 strain, at 50.0 µM, active compounds read high. The method, boiled down:
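Readout is yeast growth inhibition, normalised to vehicle-treated controls, in the mec2-1 strain exposed to compound.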

Assay [3] is described as follows: NCI Yeast Anticancer Drug Screen. Data for the sgs1 mgt1 strain (AID 161).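 Also: 0% = growth of cultures given vehicle only.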 To be noted: S. cerevisiae sgs1 mgt1 strain, at 50.0 µM, active compounds read high. Summed up:
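This yeast growth screen uses a strain with defined DNA-repair lesions; compound-treated growth is compared with vehicle-treated growth.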

Assay [4] in a line: NCI Yeast Anticancer Drug Screen. Data for the cln2 rad14 strain (AID 165).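 Also: 0% = growth equal to vehicle treated cultures.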 As to conditions: S. cerevisiae cln2 rad14 strain, at 50.0 µM, active compounds read high. The method, boiled down: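 Relative to vehicle controls, growth inhibition of compound-treated cln2 rad14 yeast was recorded.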
Assay [5] can be described thus: NCI Yeast Anticancer Drug Screen. Data for the bub3 strain (AID 167). As to conditions: S. cerevisiae bub3 mutant strain, at 50.0 µM, active compounds read high. Summed up:
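Whole-cell yeast assay. The mutant strain was incubated with compounds, and growth inhibition was determined by comparison with vehicle-treated cells.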

Assay [6] can be described thus: NCI Yeast Anticancer Drug Screen. Data for the mlh1 rad18 strain (AID 175). As to conditions: S. cerevisiae mlh1 rad18 strain growth inhibition; at 50.0 µM; active compounds read high. Summed up: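 Test agents were incubated with a yeast strain of defined genotype (DNA damage repair defect). Inhibition of growth was derived by comparison with vehicle-exposed cultures.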

Regarding `CCC(C(=O)c1ccccc1)c1cccc2c1N(C(C)=O)CC2` (stereo not given), the growth inhibition in assay [1] is 0.05%; in assay [2] it was 6.9%; in assay [3], -7.5%; in assay [4] it was -5.6%; in assay [5], 11.2%; in assay [6] it was 20.1%.

`COc1cccc(NC(=O)CC(=O)N2N=C(N(CCC#N)c3ccc(Cl)cc3)CC2c2ccccc2)c1` (stereo not given): the growth inhibition was 19.1% in assay [1]; -4.2% in assay [2]; 19.1% in assay [3]; 8.9% in assay [4]; -0.15% in assay [5]; -0.75% in assay [6].

Regarding `CS(=O)CC(Nc1ccccc1)c1ccccc1` (stereo not given), the growth inhibition was -3.75% in assay [1]; -12.8% in assay [2]; -10.6% in assay [3]; 2% in assay [4]; -25.6% in assay [5]; -3.45% in assay [6].

For the molecule `CCOC(=O)C(=O)C(Cc1ccccc1)C(=O)OCC` (stereo not given), the growth inhibition in assay [1] was 0.2%; in assay [2], -3.95%; in assay [3], 9.75%; in assay [4] it was -46.5%; in assay [5] it was 11.7%; in assay [6], -7.2%.

Turning to `Cc1c(-c2ccccc2)c2ccccc2n1C`, the growth inhibition in assay [1] was 38.1%; in assay [2], 8.55%; in assay [3], 10.4%; in assay [4], 20.3%; in assay [5], 20.6%; in assay [6], 22.5%.

As for `CSS(=O)(=O)C(c1ccccc1)c1ccccc1`, the growth inhibition in assay [1] is -14.6%; in assay [2], 2.55%; in assay [3], -2.1%; in assay [4], -2.45%; in assay [5], 60.2%; in assay [6] it was -14.8%.

As for `O=C(NCC(C(=O)OCc1ccccc1)C(=O)OCc1ccccc1)OCc1ccccc1`, the growth inhibition was -8.9% in assay [1]; -13.8% in assay [2]; 1.55% in assay [3]; -14.1% in assay [4]; -24.4% in assay [5]; -12.3% in assay [6].

Take `Cc1ccc2c3c1CCCN3CCC2`: the growth inhibition in assay [1] is 3.45%; in assay [2], -3.85%; in assay [3], 15.6%; in assay [4], 61.9%; in assay [5], -0.55%; in assay [6], 8.95%.

Take `Clc1cccc(-c2sc(-c3ccsc3)cc2Cc2ccsc2)c1`: the growth inhibition was -21.2% in assay [1]; -20.1% in assay [2]; -22.1% in assay [3]; -28.6% in assay [4]; -24.1% in assay [5]; 2.1% in assay [6].

As for `Cn1c(COc2ccc(/C=N\NC(=O)c3ccc(C(=O)N/N=C/c4ccc(OCc5c[n+]6ccccc6n5C)cc4)cc3)cc2)c[n+]2ccccc12`, the growth inhibition in assay [1] is -5%; in assay [2] it was 3.5%; in assay [3], -2.85%; in assay [4] it was 26.7%; in assay [5] it was 1.6%; in assay [6], -36.8%.

In the case of `CC(=O)C1C[C@]2(O)[C@@]3(C)CO[C@]2(C)CC1(O)C3` (stereo not given in full), the growth inhibition is 3.45% in assay [1]; 11.4% in assay [2]; 17.9% in assay [3]; 7.2% in assay [4]; 20.2% in assay [5]; 12.9% in assay [6].

`C[Si](C)(C)Oc1cc(N=NNC2=CC(=O)c3ccccc3C2=O)c(O)c2ccccc12`: the growth inhibition in assay [1] is -0.1%; in assay [2], 2.2%; in assay [3], -11.8%; in assay [4], -24%; in assay [5], 7.6%; in assay [6], 5.15%.

For `CC(=O)OC1CN(c2ccccc2)CC(OC(C)=O)CN(c2ccccc2)C1` (stereo not given), the growth inhibition was 38.5% in assay [1]; 3.95% in assay [2]; 38% in assay [3]; -24.4% in assay [4]; 2.1% in assay [5]; 31.8% in assay [6].

Regarding `C=CCOc1ccc(S(=O)(=O)c2ccc(OCC=C)cc2)cc1`, the growth inhibition in assay [1] is 3.55%; in assay [2] it was -7.9%; in assay [3] it was -2.55%; in assay [4], -27.7%; in assay [5], 8.2%; in assay [6], -4.35%.

With `CCN(c1ccccc1C(=O)O)S(=O)(=O)c1ccc(C)cc1`, the growth inhibition was 1.9% in assay [1]; -1.95% in assay [2]; 23.2% in assay [3]; 27.6% in assay [4]; 22% in assay [5]; 11.9% in assay [6].

With `CSc1ccc(NC(=S)SCc2ccc3c(c2)OCO3)cc1Cl`, the growth inhibition was 95.7% (active) in assay [1]; 98.6% (active) in assay [2]; 98% (active) in assay [3]; 84.3% (active) in assay [4]; 97.5% (active) in assay [5]; 97.2% (active) in assay [6].

In the case of `CCCCNC(=O)Nc1cc(C)ccc1C`, the growth inhibition in assay [1] is -0.4%; in assay [2] it was 1.95%; in assay [3] it was -0.7%; in assay [4] it was -9.75%; in assay [5] it was 8.2%; in assay [6], 2.1%.

For the molecule `CC(=O)Oc1cccn(C)c1=O`, the growth inhibition in assay [1] was 18.6%; in assay [2] it was 19.1%; in assay [3] it was -6.35%; in assay [4], 24.6%; in assay [5] it was 32.5%; in assay [6], 21.1%.

In the case of `O=C1/C(=C/c2ccccc2)N=C(c2ccccc2)N1n1c(-c2ccccc2)nc2ccccc2c1=O`, the growth inhibition in assay [1] was 7.5%; in assay [2], 0.35%; in assay [3], 24.4%; in assay [4], 17.8%; in assay [5], -4.05%; in assay [6] it was 21.8%.

`NC(=O)c1cc(Cl)c(N)c(Cl)c1`: the growth inhibition is 8.2% in assay [1]; -7.65% in assay [2]; -11.6% in assay [3]; -5.25% in assay [4]; -12.4% in assay [5]; -11.8% in assay [6].

With `O=c1[nH]c(=S)c2cncnc2n1C1OC(CO)C(O)C1O` (stereo not given), the growth inhibition in assay [1] is 15.8%; in assay [2] it was 11.8%; in assay [3], -6.6%; in assay [4], 10.2%; in assay [5], -28.3%; in assay [6], -26.4%.

Regarding `C1=Nc2ccccc2/C1=C/C=C/c1ccccc1`, the growth inhibition in assay [1] was 24.6%; in assay [2] it was 31.6%; in assay [3] it was 28.3%; in assay [4], 10.2%; in assay [5], 41.5%; in assay [6] it was 21.8%.

With `Nc1ccc(SCCC(=O)O)cc1`, the growth inhibition in assay [1] is 18.9%; in assay [2] it was 0.7%; in assay [3] it was -0.25%; in assay [4], 2.1%; in assay [5], 5.95%; in assay [6], -13.3%.

Consider `COc1ccc(/C=N/NC=O)cc1OC`, for which the growth inhibition in assay [1] is 7.35%; in assay [2] it was 6.5%; in assay [3], 1.2%; in assay [4], 1.45%; in assay [5] it was -12.5%; in assay [6] it was -2.85%.

Take `COC(=O)/C=C/c1ccc([N+](=O)[O-])cc1`: the growth inhibition in assay [1] is -6.3%; in assay [2] it was -2.5%; in assay [3] it was 20.9%; in assay [4], -24%; in assay [5] it was 8.15%; in assay [6], -18.2%.

On to `N#CN=CN1CCN(c2ccccc2)CC1`, for which the growth inhibition in assay [1] was 4.8%; in assay [2] it was -11.2%; in assay [3], -0.15%; in assay [4], -22.6%; in assay [5], -5.4%; in assay [6], -11.9%.

`Clc1ccc(N=Cc2ccccc2Cl)cc1`: the growth inhibition in assay [1] was 34.8%; in assay [2], 16.1%; in assay [3], 25.2%; in assay [4], -13.7%; in assay [5], 42%; in assay [6] it was 19.7%.

Take `O=c1nc(Oc2ccccc2)nc2c3ccccc3ccn12`: the growth inhibition in assay [1] is -5.4%; in assay [2] it was 16.1%; in assay [3], 11.9%; in assay [4], -9.9%; in assay [5] it was 18.8%; in assay [6] it was 24.4%.

On to `O=c1c(Cl)c(-c2cccc3ccccc23)oc2ccccc12`, for which the growth inhibition in assay [1] was -14.3%; in assay [2], 1.8%; in assay [3], 4.2%; in assay [4], -40.6%; in assay [5] it was 9.2%; in assay [6], -15.4%.

Consider `CC1=CC2OC3C(OC(=O)c4ccccc4)C(OC(=O)c4ccccc4)C(C)(C2(COC(=O)c2ccccc2)CC1)C31CO1` (stereo not given), for which the growth inhibition in assay [1] is 6.3%; in assay [2], -3.1%; in assay [3], 1.55%; in assay [4], 7.8%; in assay [5] it was 4.85%; in assay [6] it was 17.7%.

In the case of `CSC(=S)n1nc(C)c(N=Nc2ccccc2[N+](=O)[O-])c1C`, the growth inhibition in assay [1] was 26.5%; in assay [2], -2.85%; in assay [3], 0.15%; in assay [4] it was 5.05%; in assay [5], 7.95%; in assay [6] it was 7.75%.

Regarding `O=C(N/N=C/c1ccc(Cl)cc1)c1cc(-c2ccccc2)nc2ccccc12`, the growth inhibition was 5.95% in assay [1]; 22.3% in assay [2]; 17.4% in assay [3]; 21.7% in assay [4]; 2% in assay [5]; -5.7% in assay [6].

On to `ClC(=Nc1cccc(Cl)c1)C(Cl)=Nc1cccc(Cl)c1`, for which the growth inhibition is -6.5% in assay [1]; -1.7% in assay [2]; -2.05% in assay [3]; 12.6% in assay [4]; 6.45% in assay [5]; 1.15% in assay [6].

On to `COC(=O)C(Cc1ccc(O)cc1)NC(=O)CNS(=O)(=O)c1ccc(C)cc1` (stereo not drawn) (Tos-Gly-[ξY]-OMe), for which the growth inhibition in assay [1] was 35.8%; in assay [2] it was -4.1%; in assay [3] it was 19.9%; in assay [4] it was 10.9%; in assay [5] it was -1.2%; in assay [6], 8.4%.

As for `COC(=O)c1ccc([N+](=O)[O-])cc1C(=O)OC`, the growth inhibition in assay [1] was 4.85%; in assay [2], -16.7%; in assay [3], -42.1%; in assay [4], -12.3%; in assay [5], -52.8%; in assay [6], -3.2%.
